This is an account of results in PubChem BioAssay.

“And” between values parts separate entries of the source, which are not always exact repeats. Equal entries are not always repeated. Values without a mark were called inactive.

The experiment deals with Dihydroorotate dehydrogenase (quinone), mitochondrial (Plasmodium falciparum (isolate 3D7)) (UniProt Q08210). The experiment is described as follows: inhibition of P. falciparum DHODH – biochemical, C-terminal His tag, absorbance 600 nm, primary screen (AID 1175).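 Note: recombinant parasite enzyme with a five histidine tag at its C terminus; test concentration not given here.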 Particulars: PfDHODH enzyme, DCIP absorbance 600 nm; higher = more signal, called active from +8 up or from −8 down.
Sequence of Dihydroorotate dehydrogenase (quinone), mitochondrial (Plasmodium falciparum (isolate 3D7)) (Q08210 whole entry, looked up): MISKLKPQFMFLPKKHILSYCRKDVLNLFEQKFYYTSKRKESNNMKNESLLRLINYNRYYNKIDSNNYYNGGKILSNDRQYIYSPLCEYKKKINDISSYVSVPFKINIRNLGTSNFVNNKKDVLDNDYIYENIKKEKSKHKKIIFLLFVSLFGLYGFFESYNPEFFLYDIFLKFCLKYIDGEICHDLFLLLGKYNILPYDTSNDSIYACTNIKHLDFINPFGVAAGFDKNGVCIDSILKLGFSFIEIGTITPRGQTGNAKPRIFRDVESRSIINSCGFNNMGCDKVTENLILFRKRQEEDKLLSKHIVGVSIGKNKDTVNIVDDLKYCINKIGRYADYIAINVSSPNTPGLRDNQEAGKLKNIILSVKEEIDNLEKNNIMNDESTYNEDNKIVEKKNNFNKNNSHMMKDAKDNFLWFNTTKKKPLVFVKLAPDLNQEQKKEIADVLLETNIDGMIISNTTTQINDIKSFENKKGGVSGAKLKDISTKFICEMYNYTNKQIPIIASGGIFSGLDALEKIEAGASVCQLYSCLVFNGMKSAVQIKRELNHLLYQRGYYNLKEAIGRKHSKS
In the case of `CO[C@H]1COC(=O)CC=C[C@@H](C)COC(=O)[C@H](CCSC)NC(=O)CC=C[C@@H]1C`, the composite z-score was 0.177 and 0.0636.
On to `C=CCN(CCCCC)C(=O)C1N(C(C)(C)CO)C(=O)C2C(C(=O)O)C3C=CC21O3` (centres undefined), for which the composite z-score was 0.457 and -0.446.
As to `C=CCN1C(=O)[C@]2(O[C@H](CCn3cc(CCO)nn3)[C@@H]([Si](C)(C)c3ccc(OC)cc3)[C@@H]2C)c2cc(N3C(=O)c4cccc5cccc3c45)ccc21`, the composite z-score was 1.19 and 1.35.
Then `CCC[C@@H]1C[C@@]1(CCC)[C@@H](NC(=O)c1ccc(-c2ccccc2)cc1)c1cccc(Cl)c1`, with -0.824 and 0.499.
The figure for `C[C@@H]1CC[C@H]2C(=O)O[C@H](CN=[N+]=[N-])CN2[C@H]1c1ccc(Br)cc1` is 0.41 and 0.841; for `C[C@@H]1CN2[C@@H](CC[C@@H](C)[C@@H]2c2ccc(Br)cc2)C(=O)O1` it is 0.694 and -1.1; for `COc1ccc(O[C@H]2C=C[C@@H](c3ccccc3)O[C@@H]2COC(=O)CCC(C)=NO[C@H](C)c2cn([C@H](CO)Cc3ccccc3)nn2)cc1` it is 0.899 and -0.413.
Take `CON(C)C(=O)c1nnc2c3ccccc3n(S(=O)(=O)c3ccc(C)cc3)c2n1`: the composite z-score was 0.354 and -0.588.
Consider `COc1ccc(COC(=O)NN=C2C[C@@H](O)[C@@H](O)[C@@H]3[C@@H]4C(=O)N(C(C)(C)C)C(=O)[C@@H]4CC[C@H]23)cc1`, for which the composite z-score was -1.31.
Then `COC(=O)C1=C(C)N(Cc2ccccc2)[C@]23O[C@](C(=O)OC)(C(=O)N2[C@@H]1c1ccccc1)[C@@H](C(=O)OC)[C@H]3C(=O)OC`, with 0.466 and -0.412; and `C[C@@H]1CC[C@H]2C(=O)NC[C@@H](O)CN2[C@H]1c1ccc(Br)cc1`, with -0.679 and 0.382; and `C#CCCCON=C1C[C@@H](O)[C@@H](O)[C@@H]2[C@@H]3C(=O)N(C4CCCCC4)C(=O)[C@@H]3CC[C@H]12`, with -0.822.
For `C[C@@H]1CC[C@@H](C(=O)O)N[C@H]1c1ccc(-c2ccco2)cc1`, the composite z-score is 0.268.
The figure for `C=CCN(C(=O)C1N(C(C)(C)CO)C(=O)C2C(C(=O)O)C3C=CC21O3)C(C)(C)C` (centres undefined) is 1.3 and -0.307; for `C=CCN(C(=O)C(c1cccs1)N(C(=O)/C=C\C(=O)O)c1ccc(CCO)cc1)C(C)(C)C` (centres undefined) it is -2.45 and -0.818.
On to `Cc1ccc(S(=O)(=O)N[C@H]2COC(=O)[C@@H](Cc3ccccc3)NC(=O)[C@@H](C)COC(=O)CC=C[C@@H]2C)cc1`, for which the composite z-score was -0.395 and -0.412.
In the case of `CC(C)[Si]1(C(C)C)OCc2cc(CCCc3cc4c(c(CCc5ccccc5)n3)[Si](C(C)C)(C(C)C)OC4)nc(CCc3ccccc3)c21`, the composite z-score was -0.351 and 0.681.
On to `O=c1n(-c2ccccc2)c(=O)n2n1CC[C@@H]1C(=NOC[C@@H](O)COCc3ccco3)[C@H]3O[C@H]3[C@@H](O)[C@@H]12`, for which the composite z-score is -2.79 and 0.389.
Then `O=C1C[C@]2(c3ccc([N+](=O)[O-])cc3)C(=O)N(Cc3ccccc3)c3cc(CO)ccc3[C@H]2N1C1CCCCC1`, with -2.77 and 0.496; and `CCOC(=O)[C@H](CC(C)C)NC(=O)CCC1CC(OC(=O)NCc2cccc3ccccc23)CC2(CCCC(COC(=O)NCc3ccccc3)O2)O1` (some centres undefined), with -0.621; and `CCOC(=O)c1ccc(NC(=O)O[C@H]2[C@H](OC(=O)Nc3ccccc3)[C@H](OC(=O)Nc3ccccc3)[C@@H](OC)O[C@@H]2CO)cc1`, with -0.299 and -0.597.
With `CC[C@@H]1C(Sc2ccccc2)C(C(=O)O)[C@H](c2ccc(C)cc2)N1S(=O)(=O)c1ccc(C)cc1` (some centres undefined), the composite z-score is 0.0392 and -0.581.
Then `CCCC[C@@H]1CN2[C@@H](CC[C@@H](C)[C@@H]2c2ccc(Br)cc2)C(=O)O1`, with 0.466 and -0.248; and `C=CCN(CCCCC)C(=O)C(c1cccs1)N(C(=O)/C=C\C(=O)O)c1ccc(CCO)cc1` (centres undefined), with -0.249 and -0.533.
The figure for `C=C(C)C(=O)OC[C@@H]1CN2[C@@H](CC[C@@H](C)[C@@H]2c2ccc(Br)cc2)C(=O)O1` is 0.187.
Then `COC(=O)C1=C2N(Cc3ccccc3)C(C)=C(C(=O)OC)[C@@H](c3ccccc3)N2C(=O)[C@](O)(C(=O)OC)C1`, with 0.268 and -0.608; and `C=C[C@@H](C)[C@@H](O)c1ccc(OCCO)cc1`, with 0.0788 and -1.03; and `C=CCN(Cc1ccccc1)C(=O)C1N(C(C)(C)CO)C(=O)C2C(C(=O)O)C3C=CC21O3` (centres undefined), with 1.25 and 0.316.
`C=CCN(C(=O)C1N(C(C)(C)CO)C(=O)C2C(C(=O)O)C3C=CC21O3)c1ccc(OC)cc1` (centres undefined): the composite z-score was 0.2 and -2.13.
On to `COC(=O)c1c2oc(c1C(=O)OC)C(=O)N[C@@H](Cc1ccccc1)Cn1cc(nn1)C1(CCCCC1)NC(=O)N[C@H](CO)CC2`, for which the composite z-score is 0.338 and 0.282.
Take `C=C[C@H](C)[C@H](O)c1ccc(O)c2ccccc12`: the composite z-score is -1.87 and -1.49.
Take `CCOC(=O)C[C@H]1[C@H](OC(=O)c2ccccc2-c2ccccc2)[C@@H](NC(=O)Cc2ccc(OC)cc2)c2cc(OCCCO)ccc2N1C(=O)c1ccc2ccccc2n1`: the composite z-score is 0.34 and 0.282.
The figure for `CC(C)OC(=O)C=C1C[C@@H](c2ccccc2)O[C@@H](c2ccccc2)O1` is -0.125 and -1.68.
Take `COC(=O)C1=C(C)N(Cc2ccccc2)C2=C(C(=O)c3ccccc3)[C@H](c3ccccc3)[C@@](O)(C(=O)OC)C(=O)N2[C@@H]1c1ccccc1`: the composite z-score is 0.382 and -0.214.
For `COC(=O)[C@@]1(Cc2ccc(F)cc2)[C@H]2c3cc(C(=O)N4CCCC4)n(Cc4c(CO)[nH]cc(C)c4=O)c3C[C@H]2CN1C(=O)c1ccccc1`, the composite z-score is 0.0634 and 0.524.
`C[N+](C)(C)CCCCCCNC(=O)[C@H]1C[C@H]2C(=O)N[C@@H](CCCC[N+](C)(C)C)C(=O)N2[C@H]1c1ccc(O)cc1`: the composite z-score is -1.01 and -0.373.
Consider `CC(CO)N1C(=O)[C@@H]2C3C(=O)OCCC=C[C@H]3OC23C=CCN(CCN2CCOCC2)C(=O)[C@@H]13` (some centres undefined), for which the composite z-score is -1.07 and -2.08.
Regarding `CCCC[C@@H]1CN2[C@H](c3ccc(Br)cc3)[C@@H](C)CC[C@H]2C(=O)O1`, the composite z-score was 0.0663 and -0.155.
Then `CO[C@H]1COC(=O)CC=C[C@H](C)[C@H](OC)COC(=O)[C@@H](C)COC(=O)CC=C[C@@H]1C`, with 0.175 and 0.55.
